Over roughly 9,900 sequences, “r (bound/input frequency ratio)” has its median near 0.7; the highest 2% begin near 6.5. This excerpt belongs to a sample that is enriched for the highest values.
B1: ENSMUSG00000031028.199|Tub (ssRNA)
RNA: GGGAGUUCUACAGUCCGACGAUCGCUUCGAUAUCCGCAUGCUAACCUGCUAGGGUCUAUUCUGCAUGUCCUUUCUCUUCCCAGUUCCAGAGAUGAAACCCCUCCGAGUUAAUGUAUAAGGUUGGAAACCUUUCAGUAGGGAAUCAGGCAGUUCCCUGUUGAAAGUUGUCUGAGUUUUUGCACACCAUUCUGAUCUGAUGUGGCCUGUGCCUGGCUCCUCUAUGAGGACUUCGAGCUGUGCACAGACCUUAGCAGGACCACUGCACACUUUGUGUCUGUGUGACAGGCAGCCCAAGGGUUCUGGCUCUUGCGGUCGCACUAGUGUGGAAUUCUCGGGUGUCAAGG
B2: ENSMUSG00000090935.60|Synj2bp (ssRNA)
RNA: GGGAGUUCUACAGUCCGACGAUCGCUUCGAUAUCCGCAUGCUAAUUACCUGCACCUGGAUAUGGGACAGUAGGCUUUUACACUGUUCUUGUGAAUAGGUUUGUAAGCUUCAAAGUCUGCUUUACUUUAUCUUCUGUUAUGAUUGCCUUUGUCAGCAUAGGCAGGAGUCCUUUAGGAUUUCUGCCUAUCAGUAAAAGAAGUAUGUAACCCAAGUUCUACCUUCAGUGGAUUAAAGUUUCAUUAAGUGAAAAUGGAAAGAAAGUAGAAUUACUUGGUAAGAGGCCAAAUGAGGAUACAGAGGCUGCUCUUGCGGUCGCACUAGUGUGGAAUUCUCGGGUGUCAAGG
B3: ENSMUSG00000042529.476|Kcnj12 (ssRNA)
RNA: GGGAGUUCUACAGUCCGACGAUCGCUUCGAUAUCCGCAUGCUAAGAUGUAGGCAACAAGACUAGACCACAUUAAAUGCAUUUUGAUCUCUUUGAAUGCUACUGUGUUGAGAUGUGCGUCUCACUGGCCUCUGCCUGCCUCUCCCGCCUGCGGAGCACUUACACUUCCUGGGGCCCCUGCAGCUGGACCAUGUACAGGGCUCCCUGGGGCUUGUCCUCAGGGGCAGAGAAGGACAUGGUGGCAGCAGCACUGAGAACAGGAGCAUGGCCUCUCUCAGACCCCAGGGCAGUCAUUCAGUCUUUUCCUCUUGCGGUCGCACUAGUGUGGAAUUCUCGGGUGUCAAGG
B4: ENSMUSG00000058297.104|Spock2 (ssRNA)
RNA: GGGAGUUCUACAGUCCGACGAUCGCUUCGAUAUCCGCAUGCUAACCACGGUCUUGUGGUGAUGAGGCAGGACCUGUACACACAGCAAGGCUUACUAUCCGUCUCCUGACAUCCGAAGAGCUCGUCGCAGGUGUGUCUAAUGGCCCUUGGGCUGCACGUGGUUAAGCAUAGCUGUCUCUGUGGCCCAACACAAAGAGGUAAACUUACUUAAAACACAGGGGUUUUGUUGCUGUUUGUUUUUUGUUAGUUUGUUUGUUGAUAAUUGGAUUGAGGAGUUAAUCCUCUGUCACAAUGUCAAAAGCAUCUCUUGCGGUCGCACUAGUGUGGAAUUCUCGGGUGUCAAGG
B5: ENSMUSG00000043670.53|Diras1|229:234 (ssRNA)
RNA: GGGAGUUCUACAGUCCGACGAUCGCUUCGAUAUCCGCAUGCUACCUACAGUAAGGUUGGGCUCCAUCCCUGCCUCUUCACACCUCCAUAGCUUCAUCCUUUGCAGACCUCUCCCUCUAUAUCUCUUUGCUCCCCCACCCCCAUUCUAUCUGCACCCCACAACCACACACUGGAGGUUUGAUCCCUGUGGAUCUGAAAACAGGGACCUGGCUAAGGAACUGCUCAUCCCAGUCAGGCCCAGAGAGGUUACCUUGCCUCUCCAUCUCUGUCCCACACACCCCAGCCAUGCCCACUGUCCCUGUCCCUCUUGCGGUCGCACUAGUGUGGAAUUCUCGGGUGUCAAGG
B6: ENSMUSG00000029636.33|Wasf3|33:37;79:83 (ssRNA)
RNA: GGGAGUUCUACAGUCCGACGAUCGCUUCGAUAUCCGCAUGCUAUCCCUGUAGCUUUAGUCCCUUUUGUAUUAACACACACAUUUGCUUCUGCACAUCCUUCUGGAUUUGUUGAGUAUUUACACACAAAUACUUAAGUGCCACAGAACACAGCACACCGUGCUGCACACCAGGAAACUCGCAGUAUUAGUGCAUCACCCUGGAACAGCAUCUUGCUUCCCUCUCAGCCGUGAGAGUCCCCUCUCCUGUCCAUCCUGAUUUGGUGGGCUUGCCACGUAUCUGCGCAGCUGCCCCACGUCAGCUCUCUCUUGCGGUCGCACUAGUGUGGAAUUCUCGGGUGUCAAGG
B7: ENSMUSG00000004113.19|Cacna1b|119:123 (ssRNA)
RNA: GGGAGUUCUACAGUCCGACGAUCGCUUCGAUAUCCGCAUGCUAACCCUUACCUAGGGCAGCGUCUGGACAGUGAGGCCUCCGCCCACACCCUGCCUGAGGAUACACUCACCUUUGAAGAGGCAGUGGCCACCAACUCUGGCCGCUCCUCCAGGACUUCCUAACACACCUCCCUCACUUCCCAAUCCCACCCUCUCCGCCGUGUACCCAAUGGCUAUCACUGCACUUUGGGACUCAGCACUGGCGUCCGGGCGCGGCACAGCUACCACCACCCCGAUCAGGACCACUGGUGCUAGCUGCACCACCUCUUGCGGUCGCACUAGUGUGGAAUUCUCGGGUGUCAAGG
B8: ENSMUSG00000028439.147|Fam219a (ssRNA)
RNA: GGGAGUUCUACAGUCCGACGAUCGCUUCGAUAUCCGCAUGCUAGGUUCCAGGCUGGAAGCAAGAGAUAAGGCUGGCCUCCUGUGCCCCAUUGCCAUUUCACCCUAGCUCAAAGUCCAGGAGCCAGGCUUCCAGAAAGGCUCUUCAAGAGCAAGCUUAAGGAAAUACAGUGAGCCAAGUGGCUGUAUGAUAUGGUAUGGUAUGGUAUGGUAUGGUAUGGUAUGGUAUGCACAUGUGUGUGCAUGUGUGUGUGCCUGUGUGUGUGCGUGUGCGUGUGUGUAUGUGUGUGCGUGUGUGUGUGUGUGCUCUUGCGGUCGCACUAGUGUGGAAUUCUCGGGUGUCAAGG
B9: ENSMUSG00000028439.140|Fam219a (ssRNA)
RNA: GGGAGUUCUACAGUCCGACGAUCGCUUCGAUAUCCGCAUGCUAUCAUCCCCACACCGCCCUGCCACCCCCAGUCUUCUGUCUAUUGGUUCCAGGCUGGAAGCAAGAGAUAAGGCUGGCCUCCUGUGCCCCAUUGCCAUUUCACCCUAGCUCAAAGUCCAGGAGCCAGGCUUCCAGAAAGGCUCUUCAAGAGCAAGCUUAAGGAAAUACAGUGAGCCAAGUGGCUGUAUGAUAUGGUAUGGUAUGGUAUGGUAUGGUAUGGUAUGGUAUGCACAUGUGUGUGCAUGUGUGUGUGCCUGUGUGUGCUCUUGCGGUCGCACUAGUGUGGAAUUCUCGGGUGUCAAGG
B10: ENSMUSG00000028439.141|Fam219a (ssRNA)
RNA: GGGAGUUCUACAGUCCGACGAUCGCUUCGAUAUCCGCAUGCUACCACACCGCCCUGCCACCCCCAGUCUUCUGUCUAUUGGUUCCAGGCUGGAAGCAAGAGAUAAGGCUGGCCUCCUGUGCCCCAUUGCCAUUUCACCCUAGCUCAAAGUCCAGGAGCCAGGCUUCCAGAAAGGCUCUUCAAGAGCAAGCUUAAGGAAAUACAGUGAGCCAAGUGGCUGUAUGAUAUGGUAUGGUAUGGUAUGGUAUGGUAUGGUAUGGUAUGCACAUGUGUGUGCAUGUGUGUGUGCCUGUGUGUGUGCGUGCUCUUGCGGUCGCACUAGUGUGGAAUUCUCGGGUGUCAAGG
B11: ENSMUSG00000028439.138|Fam219a (ssRNA)
RNA: GGGAGUUCUACAGUCCGACGAUCGCUUCGAUAUCCGCAUGCUAUGUCUCUCUGCCUCAUCCCCACACCGCCCUGCCACCCCCAGUCUUCUGUCUAUUGGUUCCAGGCUGGAAGCAAGAGAUAAGGCUGGCCUCCUGUGCCCCAUUGCCAUUUCACCCUAGCUCAAAGUCCAGGAGCCAGGCUUCCAGAAAGGCUCUUCAAGAGCAAGCUUAAGGAAAUACAGUGAGCCAAGUGGCUGUAUGAUAUGGUAUGGUAUGGUAUGGUAUGGUAUGGUAUGGUAUGCACAUGUGUGUGCAUGUGUGUGCUCUUGCGGUCGCACUAGUGUGGAAUUCUCGGGUGUCAAGG
B12: ENSMUSG00000028439.148|Fam219a (ssRNA)
RNA: GGGAGUUCUACAGUCCGACGAUCGCUUCGAUAUCCGCAUGCUAAGGCUGGAAGCAAGAGAUAAGGCUGGCCUCCUGUGCCCCAUUGCCAUUUCACCCUAGCUCAAAGUCCAGGAGCCAGGCUUCCAGAAAGGCUCUUCAAGAGCAAGCUUAAGGAAAUACAGUGAGCCAAGUGGCUGUAUGAUAUGGUAUGGUAUGGUAUGGUAUGGUAUGGUAUGGUAUGCACAUGUGUGUGCAUGUGUGUGUGCCUGUGUGUGUGCGUGUGCGUGUGUGUAUGUGUGUGCGUGUGUGUGUGUGUGUGUUGUCUCUUGCGGUCGCACUAGUGUGGAAUUCUCGGGUGUCAAGG
B13: ENSMUSG00000028439.137|Fam219a (ssRNA)
RNA: GGGAGUUCUACAGUCCGACGAUCGCUUCGAUAUCCGCAUGCUAUGCAUCUGUCUCUCUGCCUCAUCCCCACACCGCCCUGCCACCCCCAGUCUUCUGUCUAUUGGUUCCAGGCUGGAAGCAAGAGAUAAGGCUGGCCUCCUGUGCCCCAUUGCCAUUUCACCCUAGCUCAAAGUCCAGGAGCCAGGCUUCCAGAAAGGCUCUUCAAGAGCAAGCUUAAGGAAAUACAGUGAGCCAAGUGGCUGUAUGAUAUGGUAUGGUAUGGUAUGGUAUGGUAUGGUAUGGUAUGCACAUGUGUGUGCAUGCUCUUGCGGUCGCACUAGUGUGGAAUUCUCGGGUGUCAAGG

biological target: TDP-43 (Homo sapiens, UniProt Q13148 1-414); experiment: RNA Bind-n-Seq with designed 260-mer pool; 25 mM Tris-HCl, 150 mM KCl, 3 mM MgCl2, BSA (printed 500 mg/mL), 20 units/mL SUPERase IN; pH not stated; 500 nM RNA pool, 1 h, 4 C; TDP-43 5, 50, 500 nM; high values mean tight binding; conditions: protein: recombinant; tags: SBP (GST cleaved off with PreScission; pGEX-GST-SBP)
Sequence (Q13148 whole entry): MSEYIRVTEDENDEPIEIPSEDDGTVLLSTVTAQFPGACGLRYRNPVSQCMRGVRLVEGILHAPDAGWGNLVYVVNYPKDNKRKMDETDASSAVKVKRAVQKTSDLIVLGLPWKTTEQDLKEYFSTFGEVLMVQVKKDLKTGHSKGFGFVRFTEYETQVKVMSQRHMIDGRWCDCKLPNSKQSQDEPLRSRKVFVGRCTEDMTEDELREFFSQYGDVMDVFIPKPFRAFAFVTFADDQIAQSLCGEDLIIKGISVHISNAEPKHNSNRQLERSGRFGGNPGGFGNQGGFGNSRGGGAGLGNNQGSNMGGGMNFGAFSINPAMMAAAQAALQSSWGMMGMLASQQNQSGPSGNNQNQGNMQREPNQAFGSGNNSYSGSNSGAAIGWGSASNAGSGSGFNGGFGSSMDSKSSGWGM
How it was run: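 Streptavidin beads captured recombinant SBP-tagged TDP-43 at 5, 50 or 500 nM, and the beads were incubated for 1 h at 4 °C with 500 nM of an in vitro-transcribed pool of 260-nt 3′ UTR oligos in 25 mM Tris-HCl, 150 mM KCl, 3 mM MgCl2, BSA and SUPERase IN. After washing, bound RNA was eluted with biotin, reverse transcribed, PCR-amplified and sequenced. Binding is reported as R, the mapped-read-normalized abundance of each oligo in the bound sample divided by its abundance in the input. Two independent protein batches served as duplicates.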

Binder	binding signal
B1	1.55 R (bound/input frequency ratio)
B2	0.778 R (bound/input frequency ratio)
B3	0.564 R (bound/input frequency ratio)
B4	0.391 R (bound/input frequency ratio)
B5	2.98 R (bound/input frequency ratio)
B6	0.758 R (bound/input frequency ratio)
B7	1.6 R (bound/input frequency ratio)
B8	7.43 R (bound/input frequency ratio)
B9	2.02 R (bound/input frequency ratio)
B10	3.58 R (bound/input frequency ratio)
B11	1.6 R (bound/input frequency ratio)
B12	7.16 R (bound/input frequency ratio)
B13	1.7 R (bound/input frequency ratio)
